About 20 (0.6%) of roughly 3,300 compounds were called active.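 The calls were made as follows: active = growth inhibition above 90%, meaning viable cell count cut by more than 90% versus vehicle controls; inactive = growth inhibition below 90%.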 For the sample, actives were picked, then their nearest neighbours and some compounds at random.
Assay: HT29 colon tumor cell growth inhibition, primary screen, imaging, high content imaging, 72 h, CellTiter-Glo (AID 772);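 as to condensed nuclei: condensed means nuclear area below control median minus 1.5 SD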
Conditions: HCS imaging cell count, at 10 µM, stronger effect = higher value; for condensed nuclei: measured here: percent cells with condensed nuclei
[1] = measured here: ATP CellTiter-Glo viability

| SMILES | growth inhibition | growth inhibition [1] [%] | condensed nuclei [%] |
| --- | --- | --- | --- |
| CC(C)N=c1cc2n(-c3ccc(Cl)cc3)c3ccccc3nc-2cc1Nc1ccc(Cl)cc1 | 39.7% (inactive) | 87 | 30.8 |
| COn1c(SC2CCCCC2)nc2ccccc2c1=O | 52.3% (inactive) | 29.2 | 12.3 |
| Cc1nc2ccccn2c(=O)c1CCN1CCC(C(=O)c2ccc(F)cc2)CC1 | 73.8% (inactive) | 86.5 | 24.8 |
| CCOC(=O)c1[nH]c2ccc(OC)cc2c1NC(=O)CCN1CCC(C)CC1 | 7.19% (inactive) | 8.59 | 9.76 |
| O=C(OCC#CCSc1nnc(-c2ccccc2)o1)c1cccs1 | 38% (inactive) | 5.5 | 10.3 |
| c1ccc2c(c1)[nH]c1c(N3CCSCC3)ncnc12 | 57.2% (inactive) | 14.5 | 5.16 |
| Cc1cccn2c(=O)c3cc(C#N)c(=N)n(Cc4ccncc4)c3nc12 | 10.6% (inactive) | -4.36 | 5.14 |
| COCCCNC(=O)C(C#N)c1nc2ccccc2nc1N1CCN(Cc2ccccc2)CC1 (stereo not drawn) | 0% (inactive) | 11.6 | 4.88 |
| O=C1C(=O)N(Cc2cccnc2)C(c2ccccn2)/C1=C(/O)c1ccc(Br)cc1 (stereo not drawn) | -60.8% (inactive) | -51.9 | 3.93 |
| COc1ccc(CNc2oc(COc3ccc(Cl)cc3)nc2C#N)cc1 | 59% (inactive) | 54.4 | 24.8 |
| N#C/C(=N\O)c1nc(-c2ccccc2)cs1 | -131% (inactive) | -49.8 | 3.16 |
| CCc1[nH]c(=O)c(C#N)c2c1CSC(C)(C)C2 | 9.49% (inactive) | -3.16 | 4.45 |
| CCOC(=O)CSc1nc(NC#N)nc(N(CC)CC)n1 | -10.6% (inactive) | -34.2 | 2.47 |
| CCOC(=O)C1=C(N)n2c(s/c(=C\c3ccco3)c2=O)=C(C(=O)OC(C)C)C1c1ccco1 (stereo not drawn) | 50% (inactive) | -8.27 | 23.3 |
| Cc1nc(/N=C(\N)Nc2ccccc2)nc2ccccc12 | -39.5% (inactive) | -11.8 | 3.28 |
| COC(=O)[C@@H](N)Cc1ccc(O)cc1 | -11.9% (inactive) | 12.5 | 9.88 |
| Cc1cc(C(=O)O)c(CSc2ncn[nH]2)o1 | -5.63% (inactive) | -62.3 | 6.05 |
| Cc1cc(C)n(Cc2ccc(C(=O)NCCC3=CCCCC3)o2)n1 | -19.5% (inactive) | 3.39 | 3.56 |
| CCN(CC)CC#CCOC(=O)C(O)(c1ccccc1)C1CCCCC1 (stereo not drawn) | 93.1% (active) | 92.7 | 18.4 |
| CCCCc1c(C)c2ccc(OCC(C)=O)cc2oc1=O | -30.8% (inactive) | -58.8 | 2.85 |
| COc1ccc2[nH]c3c(N4CCN(Cc5ccc6c(c5)OCO6)CC4)ncnc3c2c1 | 20.7% (inactive) | 21 | 1.08 |
| CCCCCCc1cc2cc(-c3nnc(-c4ccccc4O)o3)c(=O)oc2cc1O | 23.4% (inactive) | 12.5 | 4.18 |
| COc1cc2nc(N3CCN(C(=O)C4CCCO4)CC3)nc(N)c2cc1OC (stereo not drawn) | -61.2% (inactive) | -20.9 | 2.06 |
| Cc1onc(-c2ccccc2Cl)c1C(=O)N1CCN(c2nc3ccccc3s2)CC1 | 55.9% (inactive) | 62.8 | 7.24 |
| COC(=O)c1ccc(-c2sc3nc(N4CCOCC4)c4c(c3c2N)CCCC4)o1 | 89.6% (inactive) | 82.9 | 55.6 |
| COc1ccc(Cn2c(CCCO)nc3ccccc32)cc1OC | 32.8% (inactive) | 6.64 | 5.26 |

| SMILES | growth inhibition | growth inhibition [1] [%] | condensed nuclei [%] |
| --- | --- | --- | --- |
| N#CC1=C(C=Nc2ccccc2O)CCC1 | 2.22% (inactive) | -3.16 | 1.93 |
| Oc1ccccc1-c1nc(NCCN2CCOCC2)c2ccccc2n1 | 30.6% (inactive) | 94 | 18.9 |
| Cc1ccc(N2C(=O)C3ON(c4ccccc4)C(c4ccncc4)C3C2=O)c(C)c1 (stereo not drawn) | 10.2% (inactive) | 1.38 | 8.14 |
| CC1(C)CC(=O)C2=C(C1)OC(N)=C(C#N)C2C1C=CCCC1 (stereo not drawn) | 59.5% (inactive) | 32.2 | 3.5 |
| CCCCC(CCC(=O)Nc1ccc(C(=O)OC)cc1)C(=O)O (stereo not drawn) | 37.5% (inactive) | -7.18 | 1.33 |
| COc1cccc(OC)c1OCCN1CCN(C(=O)c2ccco2)CC1 | 18.1% (inactive) | 7.71 | 3.57 |
| C=CCOC(=O)C(C#N)c1nc2ccccc2nc1N1CCN(c2ccccc2OCC)CC1 (stereo not drawn) | -8.05% (inactive) | -23.8 | 3.97 |
| CCN(CC)C(=O)CSc1nc2ccccc2c(=O)n1CC1CCCCC1 | 65.6% (inactive) | 31.7 | 18.9 |
| O=C1[C@@H]2[C@H](C(=O)N1n1cnnc1)[C@H]1C=C[C@@H]2C1 | -36.7% (inactive) | 4.74 | 7.85 |
| CN1C(=O)N(c2ccccc2)C(Nc2nncs2)C1(C)C (stereo not drawn) | -44.1% (inactive) | -46.4 | 5.92 |
| O=C(O)C(Cc1c[nH]c2ccccc12)NS(=O)(=O)c1cccc2nsnc12 (stereo not drawn) | 9.77% (inactive) | 1.74 | 1.59 |
| O=C(NC1CCCCC1)N1CCSC1=Nc1ccccc1 | 54.8% (inactive) | 12.5 | 9.09 |
| Cn1c(SCC(=O)NCc2ccccc2)nc2ccccc21 | 59.6% (inactive) | 2.57 | 4.29 |
| COC(=O)NC(Nc1sc2c(c1C(N)=O)CCCC2)(C(=O)OC)C(F)(F)F (stereo not drawn) | -86.9% (inactive) | -40.6 | 3.2 |
| COc1ccc(N2CCN(c3oc(COc4ccc(Cl)cc4)nc3C#N)CC2)cc1 | 92.4% (active) | 87.2 | 23.8 |
| CC(C)CCNc1nc2c(cc1C#N)COC(C)(C)C2 | 12.7% (inactive) | 2.37 | 1.81 |
| CC(=O)C1=C(NC(=O)c2ccccc2F)C[C@@H]2[C@H]1C2(C)C | -1.88% (inactive) | -28.5 | 2.19 |
| CCOC(=O)CNS(=O)(=O)c1cc(-c2n[nH]c(=O)c3ccccc23)ccc1C | -38.6% (inactive) | -21.1 | 6.33 |
| Cc1cc(C)cc(CC2CC(=O)N(c3cc(C)on3)C2=O)c1 (stereo not drawn) | 2.63% (inactive) | -16.1 | 7.19 |
| CC(=O)C1=C(O)C(=O)N(c2ccc(C(=O)O)cc2)C1c1ccccc1 (stereo not drawn) | -93.1% (inactive) | -74.7 | 4.2 |
| CCCCCOc1ccccc1C(=O)NCC(=O)O | -69.1% (inactive) | -28.9 | 1.44 |
| OCCN(CCO)c1ncnc2c1sc1nc(N3CCOCC3)c3c(c12)CCCC3 | 49.2% (inactive) | 92.5 | 17.2 |
| COc1cc2nc(N3CCN(C(=O)c4ccco4)CC3)nc(N)c2cc1OC | 94.7% (active) | 67.4 | 30.2 |
| CCC(NC(=O)Nc1cc(OC)c(OC)c(OC)c1)(C(F)(F)F)C(F)(F)F | 9.36% (inactive) | -14.6 | 2.2 |
| O=C(O)c1cc2sccc2s1 | 33% (inactive) | -8.08 | 8.44 |

— PubChem BioAssay AID772 (SRMLSC, 2007)
